Experimental data taken from PMC4552634, “A New Set of Chemical Starting Points with Plasmodium falciparum Transmission-Blocking Potential for Antimalarial Drug Discovery” (PLoS ONE, 2015).
Out of some 13,000 compounds screened, about 3,200 (25%) showed an effect of 50% or more. This is one part of the list.

Tested on: P. falciparum stage V gametocytes
Design: BacTiter-Glo ATP luminescence viability of purified stage V gametocytes in 384-well plates, per cent inhibition versus DMSO
Settings: 48 h, 5 µM; inhibitor

Structure (SMILES)	% Inhibition
Cc1cc(N)c2cc(NC(=O)c3cccc(C(=O)Nc4ccc5nc(C)cc(N)c5c4)c3)ccc2n1 [TCMDC-139410]	73.19%
CC[C@H]1CN2CC[C@@H]1C[C@H]2[C@H](O)c1cc(-c2ccc(Cl)c(Cl)c2)nc2ccc(O)cc12 [TCMDC-141362]	95.45%
O=C(CCC(=O)c1ccc2c3c(cccc13)CC2)NC1CCC(CN2CCC(c3c[nH]c4ccccc34)CC2)CC1 (stereo not drawn) [TCMDC-139897]	7.494%
Nc1c2c(nc3ccc(NC(=O)Cc4ccccc4)cc13)CCCC2 [TCMDC-139055]	81.23%
CC(C)Cn1cc(C2CCN(CCN3CCC(CNC(=O)c4ccc(NC(=O)c5ccc(Cl)cc5)cc4)CC3)CC2)c2ccccc21 [TCMDC-138865]	102.8%
CC(C)Oc1cc2c(cc1NS(=O)(=O)c1ccc(-c3ccc(Cl)cc3)cc1F)CCN(C)CC2 [TCMDC-141589]	-14.09%
Cc1cc(=O)oc2c1ccc1oc(C(O)c3ccc(Cl)cc3)c(C)c12 (stereo not drawn) [TCMDC-123999]	-9.04%
Cc1ccc(-n2cc(CNCC3CCN(CCO)CC3)c(-c3ccc(F)cc3)n2)cc1 [TCMDC-124689]	28.13%
Cn1ccnc1CNC(=O)c1ccc(-c2ccc(-c3nc4cc(C(F)(F)F)ccc4[nH]3)s2)cc1 [TCMDC-132353]	3.481%
COc1cccc(OC)c1-c1ccccc1NC(=O)N1CCCc2cc(C)ccc21 [TCMDC-136199]	-20.26%
COc1ccc(CCn2c(=N)c(C(=O)NCc3ccccc3)cc3c(=O)n4cccc(C)c4nc32)cc1 [TCMDC-124473]	6.095%
Cc1cc(Nc2c(C(N)=O)cnc3cc(-c4ccoc4)ccc23)ccc1N1CCN(C)CC1.Cl [TCMDC-135441]	-28.97%
CC(Cc1ccc(OCCOc2ccccc2)cc1)NCC(O)c1cccc(C(F)(F)F)c1 (stereo not drawn) [TCMDC-131510]	16.36%
CC(C)CCNC(=N)Nc1ccc(OCCCOc2ccc(NC(=N)NCCC(C)C)cc2)cc1 [TCMDC-137615]	100.2%
CCCNCc1ccc(-c2ccc(CN(CCOC)C(=O)c3ccc([N+](=O)[O-])c(C)c3)cc2)nc1 [TCMDC-141544]	54.62%
NC1=Nc2ccc(Cl)cc2C1(O)c1ccccc1 (stereo not drawn) [TCMDC-123492]	3.06%
O=C(Nc1cccc(CN2CCCN(Cc3ccc(O)cc3)CC2)c1)c1ccc(-c2ccccc2)cc1 [TCMDC-141850]	69.39%
COc1cc2nc(NCC3CCCO3)n3nc(-c4ccccc4)nc3c2cc1OC (stereo not drawn) [TCMDC-125295]	-4.624%
CNC(=S)NN=C(C)c1ccccn1 [TCMDC-123475]	90.46%
COc1ccccc1CCNc1nc(C)cc(N[C@@H](Cc2ccccc2)C(=O)NCCc2ccccc2)n1 [TCMDC-134803]	83.15%
Nc1nc2c(cnn2CCCCCCCP(=O)(O)O)c(=O)[nH]1 [TCMDC-137339]	21.15%
COC(=O)c1ccccc1COc1ccc(CC2(NC(=O)[C@H](Nc3ccc(C#N)c4ccccc34)C(C)(C)C)CCCC2)cc1 [TCMDC-136783]	21.91%
CCCOC(=O)C1=C(C)NC2=C(C(=O)CC(c3ccc(OC)c(OC)c3)C2)C1c1cccc(O)c1 (stereo not drawn) [TCMDC-125632]	53.3%

Structure (SMILES)	% Inhibition
CN1C(C)(C)CC(NC(=O)c2ccc(-c3nc4cc(Cl)c(Cl)cc4[nH]3)cc2)CC1(C)C [TCMDC-139250]	28.21%
COc1cc(OC)cc(-c2nn(-c3ccc([N+](=O)[O-])cc3Cl)c(=S)n2CC2CCCO2)c1 (stereo not drawn) [TCMDC-135129]	88.54%
CCOC(=O)c1[nH]c2cc(Cl)cc(Cl)c2c1/C=C/C(=O)Nc1ccc(-c2cnc(NC(C)=O)[nH]2)cc1 [TCMDC-137161]	-8.366%
Cc1cc(C2CCN(CCCCNC(=O)c3ccc(-c4ccc(C(F)(F)F)cc4)cc3)CC2)c(C)cc1OCCO [TCMDC-138798]	-10.99%
CCc1cn2c3c(cc(C(=O)N[C@@H](Cc4ccccc4)[C@H](O)CNC4CCOCC4)cc13)N(C)S(=O)(=O)C2 [TCMDC-135394]	4.179%
N#Cc1ccc2nc(-c3ccccc3)[nH]c2c1 [TCMDC-137223]	19.91%
Clc1nc2ccccn2c1C=Cc1ccc2ccccc2n1 [TCMDC-125327]	-7.636%
O=C(NCC1CCN(Cc2ccc(F)cc2)C1)c1cc(-c2cccc(C(F)(F)F)c2)cs1 (stereo not drawn) [TCMDC-134481]	39.58%
Cc1ccc(Nc2nc(NN=Cc3ccc(-c4ccc([N+](=O)[O-])cc4)o3)nc(N3CCOCC3)n2)cc1Cl [TCMDC-123853]	16.13%
c1ccc(-c2csc(Nc3nc4cc5c(cc4s3)OCO5)n2)nc1 [TCMDC-124550]	41.05%
O=C(/C=C/c1ccc(Cl)c(Cl)c1)NCCCCCN1CCC(NC(=O)c2cc(Cl)ccc2F)CC1 [TCMDC-135870]	-52.06%
O=C(Nc1cccc(CN2CCCN(Cc3cccc(O)c3)CC2)c1)c1cc2ccccc2s1 [TCMDC-141875]	-26.68%
O=C(Nc1ccc(I)cc1)Nc1ccc(Cn2ncc(N3CCCNCC3)c(Cl)c2=O)cc1 [TCMDC-133322]	-17.85%
O=C(/C=C/C=C/c1ccc(Cl)c(Cl)c1)NCCCCCN1CCCC2CCCCC21 (stereo not drawn) [TCMDC-139469]	92.39%
CCC(CN1C(=O)C(c2ccccc2)(c2ccccc2)N=C1N)c1ccccc1 (stereo not drawn) [TCMDC-136879]	66.04%
Cc1cc(NC(=O)Nc2cccc(N(C)C)c2)c2ccccc2n1 [TCMDC-138955]	-40.58%
COc1ccc2nccc(NCC3(O)CCN(CCc4ccc5c(c4)OCCO5)CC3)c2n1 [TCMDC-141461]	34.43%
O=C(Nc1cccc(-c2cccc(-c3nc4ccc(C(F)(F)F)cc4[nH]3)c2)c1)c1ccc(=O)[nH]n1 [TCMDC-137031]	-1.351%
O=C(Nc1ccc(Cl)c(Cl)c1)Nc1ccc2c(c1)CCNCC2 [TCMDC-133731]	29.44%
O=S(=O)(Nc1ccc(CCN2CCC(N3CCCCC3)CC2)cc1)c1cccc2cccnc12 [TCMDC-134081]	43.01%
O=C(NC(=O)c1ccccc1)NC1CCN(c2ccnc3cc(Cl)ccc23)C1 (stereo not drawn) [TCMDC-133403]	-14.2%
Cc1ccc(O)cc1Nc1ccnc2cc(-c3ccccn3)ccc12 [TCMDC-138201]	17.09%
COc1cccc(C2C(C(=O)Nc3ccccc3)=C(C)N=c3sc(=Cc4ccc(O)cc4)c(=O)n32)c1 (stereo not drawn) [TCMDC-125613]	-17.06%

Structure (SMILES)	% Inhibition
CCc1cn2c3c(cc(C(=O)N[C@@H](Cc4cc(F)cc(F)c4)[C@H](O)CNC4CCCCC4)cc13)N(C)S(=O)(=O)CC2 [TCMDC-135672]	90.03%
OCC1CCN(Cc2ccc(-c3cccc(-c4nc5ccc(F)cc5[nH]4)c3)cc2)CC1 [TCMDC-133121]	70.65%
CCOC(=O)Nc1cc(-c2csc(N=C(N)N)n2)cc([N+](=O)[O-])c1 [TCMDC-137230]	-82.77%
N=C(N)NN=CC(=O)Nc1ccc(C(F)(F)F)cc1 [TCMDC-137560]	10.99%
c1ccc(C2=NN=C(c3ccccn3)C3C4CC(C23)C2C3CC(c5ccccc53)C42)nc1 (stereo not drawn) [TCMDC-138248]	-12.71%
Clc1ccc2c(NN=Cc3cccnc3)ccnc2c1 [TCMDC-123968]	-19.33%
Cc1cn(CC(=O)Nc2cccc(-c3cccc(-c4nc5c(C)cccc5[nH]4)c3)c2)c(=O)[nH]c1=O [TCMDC-137037]	-3.611%
Fc1cccc(CNc2ncc(-c3ccsc3)c(-c3nccs3)n2)c1 [TCMDC-125374]	21.86%
COc1ccc(CN2CCCC(N3CC4(OC3=O)c3ccccc3-c3ccccc34)C2)c(O)c1 (stereo not drawn) [TCMDC-136068]	22.8%
Cc1ccccc1C1CCN(c2ccc(C(=O)Nc3ccc(F)cc3)cn2)CC1 [TCMDC-134611]	39.85%
Cc1cc(OCCCN2CCCCC2)ccc1NC(=O)COc1ccc(Cl)cc1C(=O)c1cc(C#N)cc(C(F)(F)F)c1 [TCMDC-134827]	50%
Cc1cc2cc(NC(=O)Nc3ccnc4ccccc34)ccc2n1C [TCMDC-139291]	-17.26%
Fc1cccc(COc2ccc(Nc3ncnc4sc(C#CCNC5CCC5)cc34)cc2Cl)c1 [TCMDC-138785]	4.873%
CCc1cc(-c2onc(C(F)(F)F)c2-c2ccccc2)c(O)cc1OC [TCMDC-124464]	25.65%
COc1ccc(C(=O)C2CC2CN(C)CC(O)c2cc(C)c(OC)cc2C)cc1 (stereo not drawn) [TCMDC-136800]	56.77%
O=C(Nc1cc(Cl)ccc1O)c1ccc(Oc2ccc(C(=O)Nc3cc(Cl)ccc3O)cc2)cc1 [TCMDC-124084]	-31.23%
CC(=O)c1ccc(N2CCN(CCC3(c4ccc(Cl)c(Cl)c4)COCN(C(=O)c4ccccc4)C3)CC2)cc1 (stereo not drawn) [TCMDC-141761]	30.09%
CN(C)CCNC(=O)N1CCCN(c2ncnc3cc(-c4ccc(Cl)cc4)sc23)CC1 [TCMDC-134387]	97.42%
N#Cc1ccc(NC2(C(=O)N3CCN(c4cccc(Cl)c4)CC3)CC2)c2ccccc12 [TCMDC-136618]	-25.2%
COc1ccc(C2CC(c3cccs3)=NN2C(=O)CNc2ccccc2F)cc1OC (stereo not drawn) [TCMDC-123552]	-9.982%
CCC1CCc2cc(N)cc(-c3nc4c(c(C)nn4CC)c(=O)[nH]3)c2O1 (stereo not drawn) [TCMDC-131857]	1.879%
COc1cccc(OC2CCN(C(=O)c3ccc(-c4ccc(N5CCCC5=O)cc4C)cc3)CC2)c1 [TCMDC-136524]	29.3%
CC(C)CCn1c(Sc2ccc(C#N)c([N+](=O)[O-])c2)nnc1-c1ccccc1Cl [TCMDC-135615]	17.65%
